BJeLR viability – MLPCN primary cell-based screen for lethality selective to Ras in HRASV12 cells; BJeLR (HRASV12) viability, CellTiter-Glo ATP luminescence, 48 h; inhibition, % (concentration not given with the values); hit rate 0.17% among 300,000; AID 1554, 2009; in the data active = inhibition above about 50%
Mtb FBA inh – Mtb FBA enzyme inhibitors, primary screen, biochemical, fluorescence, strain H37Rv. Fructose-bisphosphate aldolase (Mycobacterium tuberculosis (strain ATCC 25618 / H37Rv)), …. purified M. tuberculosis FBA, fluorescence read-out. inhibition, % at 1 µM. hit rate 2.3% among 360,000; in the data active = inhibition above about 27%;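 also: 0% = vehicle and 100% = reference inhibitor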
RecA intein inh – Mtb RecA intein splicing inhibitors, primary screen, biochemical, fluorescence, HTS | hit rate 0.75% among 290,000 | cell-free RecA intein splicing | AID 2221, 2009 | inhibition, % (test concentration not listed); in the data active = inhibition above about 30%;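 also: 0% = vehicle wells and 100% = reference inhibitor control wells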
PrPC TRFRET – inhibitors of human cell surface prion protein PrPC, primary screen, cell-based, TR-FRET; Major prion protein (Homo sapiens), P04156; TR-FRET read-out; inhibition, % at 13.8 µM; hit rate 0.43% among 370,000; AID 720596, 2013; in the data active = inhibition above about 24%; also: 0% = median of the test wells and 100% = reference compound wells
GDH-TPI inh – GDH-TPI coupling enzyme inhibitors, primary screen, artefact control for M. tuberculosis FBA inhibitor project, biochemical, absorbance, full deck | AID 588335, 2011 | GDH-TPI coupled enzyme counterscreen, NADH absorbance | inhibition, % at 4.8 µM | hit rate 1.2% among 360,000; in the data active = inhibition above about 30%;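 also: 0% = DMSO wells and 100% = wells lacking the enzyme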
GFP chromophore – counter-screen: blocks GFP chromophore formation, dose response, counter-screen, biochemical, fluorescence, homogeneous. shares compounds with RecA intein inh. cell-free GFP chromophore formation. EC50, µM. hit rate 83% among 2,100; call rule not given here
An asterisk follows results filed as active. Rows were chosen to be rich in hits. Some 4.2% of all compounds tested hit in one or more screens of this group.

For O=C1C(Cl)=C(N2CCC(C(=O)O)CC2)C(=O)c2ccccc21 the results were BJeLR viability -5.9, Mtb FBA inh 2.5, RecA intein inh 49.9*, GDH-TPI inh 11.4 and GFP chromophore 12.8*.
CC(CCc1ccccc1)NC(=O)COC(=O)c1ccc(S(C)(=O)=O)c([N+](=O)[O-])c1 (stereo not given) was read as BJeLR viability -11.1, Mtb FBA inh 1.7, RecA intein inh 55.4*, PrPC TRFRET -19.2, GDH-TPI inh -0.3 and GFP chromophore 31.9*.
COC(=O)C1CN(Cc2cn(Cc3ccccc3)nn2)CCS(=O)(=O)N1Cc1ccc(OC)cc1 (stereo not given) was read as PrPC TRFRET -3.1.
For CC1=NN(c2ccc(Cl)cc2)C(=O)C1C(c1cccc(O)c1)c1c(C)[nH]n(-c2ccc(Cl)cc2)c1=O (stereo not given) the results were BJeLR viability 8.5, Mtb FBA inh -1.5, RecA intein inh 87.7*, GDH-TPI inh 5.7 and GFP chromophore 2.31*.
For CCc1cc2c3c(c1)C1(C(=O)N3C(C)(C)C=C2C)C(C#N)=C(N)Oc2[nH]c(=O)[nH]c(=O)c21 (stereo not given) the results were BJeLR viability 2.5, Mtb FBA inh 1.9, RecA intein inh 78.2*, PrPC TRFRET -6.7, GDH-TPI inh -1.9 and GFP chromophore 18.6*.
For CC1=NNC(=O)C1C(c1ccccc1)C(C#N)C#N (stereo not given) the results were BJeLR viability -5.7, Mtb FBA inh 0.2, RecA intein inh 80.4*, PrPC TRFRET -3.0, GDH-TPI inh 10.7 and GFP chromophore 16*.
`COc1cc2c(c(OC)c1)[C@H](/C=C/c1ccccc1)[C@@H]([C@H](O)CO)OC2` gave PrPC TRFRET -8.1.
Screening N#CC1=C(N)Oc2n[nH]c(-c3ccncc3)c2C1c1ccsc1 (stereo not given) returned BJeLR viability -3.9, Mtb FBA inh 4.7, RecA intein inh 53.8*, PrPC TRFRET -6.3, GDH-TPI inh 5.2 and GFP chromophore 38.4*.
Screening Cc1ccc(-c2[nH]nc3c2C(c2ccsc2)C(C#N)=C(N)O3)cc1 (stereo not given) returned BJeLR viability 7.8, Mtb FBA inh 0.4, RecA intein inh 65.2*, PrPC TRFRET -1.8, GDH-TPI inh -1.6 and GFP chromophore 1.82*.
Screening O[C@@H]1[C@@H](O)[C@H](n2c3ccc(Cl)cc3c3ccc4c5cc(Cl)ccc5[nH]c4c32)OC[C@H]1O returned PrPC TRFRET 13.6.
For COc1ccc(CNC(=O)c2nc(S(=O)(=O)Cc3ccccc3)ncc2Cl)cc1 the results were BJeLR viability 23.1, Mtb FBA inh 4.6, RecA intein inh 81.9*, PrPC TRFRET 4.8, GDH-TPI inh -1.7 and GFP chromophore 14.8*.
For CCCC1CCC2(CCCN2CCOC(=S)Nc2ccccc2)CC1 (stereo not given) the results were PrPC TRFRET 1.0.
Screening Cc1[nH]n(-c2ccccc2)c(=O)c1/C=N\NC(=O)C1COc2ccccc2O1 (stereo not given) returned BJeLR viability -1.3, Mtb FBA inh -0.9, RecA intein inh 38.1*, PrPC TRFRET 13.5, GDH-TPI inh 16.5 and GFP chromophore >38.
Screening O=[N+]([O-])c1cccc2[nH]c(CNc3nc(N4CCOCC4)nc4c3ncn4-c3ccsc3)nc12 returned PrPC TRFRET 14.3.
Screening Fc1ccc(Sc2nc(-c3ccccc3)nnc2C(F)(F)F)cc1 returned BJeLR viability -9.8, Mtb FBA inh -4.0, RecA intein inh 70.9*, PrPC TRFRET 0.6, GDH-TPI inh -2.9 and GFP chromophore 0.885*.
C/C(=N\Nc1nccnc1Cl)c1ccc(O)cc1 was read as BJeLR viability -5.3, Mtb FBA inh -0.7, RecA intein inh 2.3, PrPC TRFRET -4.2 and GDH-TPI inh 22.8.
For CCc1cccc(NC(=O)CSCc2cc(=O)[nH][nH]2)c1 the results were BJeLR viability -9.8, Mtb FBA inh 1.5, RecA intein inh 81.4*, PrPC TRFRET 6.6, GDH-TPI inh 9.2 and GFP chromophore 11.6*.
`CCOC(=O)c1ccc(/C=C2\c3ccccc3C(=O)N2c2ccccc2)cc1F` gave Mtb FBA inh 4.6, PrPC TRFRET -16.1 and GDH-TPI inh 10.0.
COc1cccc(-c2nnc3sc(-c4ccc(Br)o4)nn23)c1 was read as PrPC TRFRET -5.0.
`Cc1ccc(C(=O)c2coc3cc([N+](=O)[O-])c(O)c([N+](=O)[O-])c23)cc1` gave BJeLR viability 4.5, Mtb FBA inh -10.0, RecA intein inh 34.5*, PrPC TRFRET -10.4, GDH-TPI inh 21.1 and GFP chromophore 36.6*.
For CC(=O)N1C(=O)C2(C(C#N)=C(N)Oc3c2c(C)nn3-c2ccccc2)c2ccccc21 (stereo not given) the results were BJeLR viability 9.0, Mtb FBA inh 1.9, RecA intein inh 54.7*, PrPC TRFRET -4.6, GDH-TPI inh 0.9 and GFP chromophore 5.81*.
CCC[C@H]1[C@@H](NS(=O)(=O)c2ccccc2[N+](=O)[O-])CC[C@@]23CCCN2C(=O)CCC[C@@H]13 was read as PrPC TRFRET -4.6.
`NC(=O)C1CCN(C2=C(Cl)C(=O)c3ccccc3C2=O)CC1` gave BJeLR viability -3.7, Mtb FBA inh -2.2, RecA intein inh 43.0*, PrPC TRFRET -72.1, GDH-TPI inh 0.3 and GFP chromophore 0.538*.
Cc1ccccc1N1C(=O)C(Cl)=C(N2CCOCC2)C1=O was read as BJeLR viability 10.4, Mtb FBA inh -1.8, RecA intein inh 59.2*, PrPC TRFRET 7.0, GDH-TPI inh -1.4 and GFP chromophore 12.2*.
`CCN1CCCCC(NC(=O)c2ccccc2OC)C1=O` (stereo not given) gave PrPC TRFRET -4.4.
Screening CCc1ccc(C=NN2CCN(Cc3ccc(C)cc3C)CC2)cc1 returned PrPC TRFRET -1.9.
Screening CC(=O)N(C1=C(N)C(=O)c2ccccc2C1=O)c1ccccc1 returned BJeLR viability 5.2, Mtb FBA inh -3.0, RecA intein inh 87.5*, PrPC TRFRET -68.3, GDH-TPI inh -2.1 and GFP chromophore 4.34*.
`Cc1c(C)n(O)c2ccc3nonc3c12` gave BJeLR viability -0.4, Mtb FBA inh 5.4, RecA intein inh 55.6*, PrPC TRFRET 6.0, GDH-TPI inh 10.0 and GFP chromophore 23.7*.

High-throughput results from PubChem.
